This passage reports binding signal results from paper PMC7862700, “An all-to-all approach to the identification of sequence-specific readers for epigenetic DNA modifications on cytosine”.

Test in all cases: DAPPL (digital affinity profiling via proximity ligation, sequencing); 10 mM Tris-HCl pH 7.5, 50 mM NaCl, 1 mM DTT, 4% glycerol, room temperature, 30 min; GST-TFs on glutathione beads, 16-mer random dsDNA library, 0.1% formaldehyde crosslink after washing; high values mean tight binding
The target of experiment [1] is T1, FEV (Homo sapiens, UniProt Q99581 1-238).
T1 sequence: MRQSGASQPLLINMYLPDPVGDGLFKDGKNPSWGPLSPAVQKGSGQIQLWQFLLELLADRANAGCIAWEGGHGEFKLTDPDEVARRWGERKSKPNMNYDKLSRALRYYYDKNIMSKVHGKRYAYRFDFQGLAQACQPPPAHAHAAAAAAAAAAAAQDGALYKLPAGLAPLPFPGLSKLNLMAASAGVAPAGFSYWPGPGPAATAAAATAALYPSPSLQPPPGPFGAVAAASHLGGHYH
The conditions noted are these: protein: recombinant; tags: N-terminal GST; dsDNA, one strand shown. The gist of the method: (§1)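 Human transcription factors carrying a GST fusion were produced in yeast, bound to glutathione beads, tagged with DNA barcodes and pooled together with a tag-only sample. Each pool was held with 200 nmole of a random double-stranded 16-mer DNA library in Tris/NaCl/DTT/glycerol buffer for 30 min at room temperature, then washed, crosslinked in 0.1% formaldehyde, proximity-ligated with BsaI/T4 ligase (1 h, 37 °C), PCR-amplified and sequenced on an Illumina NextSeq500. Binding signal is the read frequency of each hexamer for a given factor divided by its frequency in the tag-only sample.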

The target of experiment [2] is ETV5 (Homo sapiens, UniProt P41161 1-510). Particulars: protein: recombinant; tags: N-terminal GST; dsDNA, one strand shown. The gist of the method: as §1
For experiment [3], the target named is HSF1 (Homo sapiens, UniProt Q00613 1-529). Particulars: protein: recombinant; tags: N-terminal GST; chain copies: 3; dsDNA, one strand shown. The gist of the method: as §1
Experiment [4] has as its target T2, SPIC (Homo sapiens, UniProt Q8N5J4 1-248).
T2 sequence: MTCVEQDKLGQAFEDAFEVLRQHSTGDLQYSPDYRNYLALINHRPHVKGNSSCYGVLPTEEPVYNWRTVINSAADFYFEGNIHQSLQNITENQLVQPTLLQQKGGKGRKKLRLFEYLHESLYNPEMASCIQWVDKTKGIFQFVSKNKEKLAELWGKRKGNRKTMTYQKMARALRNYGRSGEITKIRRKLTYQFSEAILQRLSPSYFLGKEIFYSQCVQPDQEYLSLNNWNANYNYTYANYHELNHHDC
The conditions noted are these: protein: recombinant; tags: N-terminal GST; dsDNA, one strand shown. The gist of the method: as §1

In experiment [5] the target is ELF4 (Homo sapiens, UniProt Q99607 1-663). Particulars: protein: recombinant; tags: N-terminal GST; dsDNA, one strand shown. The gist of the method: as §1
The target in experiment [6] is T3, ELK4 (Homo sapiens, UniProt P28324-2 1-405).
T3 sequence: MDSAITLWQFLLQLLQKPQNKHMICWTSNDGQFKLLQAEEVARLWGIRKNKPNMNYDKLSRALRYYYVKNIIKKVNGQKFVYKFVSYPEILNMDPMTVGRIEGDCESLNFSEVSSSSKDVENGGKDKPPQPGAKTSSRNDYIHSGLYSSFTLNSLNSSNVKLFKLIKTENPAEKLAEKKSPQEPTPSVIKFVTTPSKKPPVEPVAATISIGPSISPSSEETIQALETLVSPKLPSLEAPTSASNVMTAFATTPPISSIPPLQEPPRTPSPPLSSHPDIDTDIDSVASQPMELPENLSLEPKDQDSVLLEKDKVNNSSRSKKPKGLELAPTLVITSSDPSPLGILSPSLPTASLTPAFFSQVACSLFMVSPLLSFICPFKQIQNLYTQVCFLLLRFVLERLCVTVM
Particulars: protein: recombinant; tags: N-terminal GST; dsDNA, one strand shown. The gist of the method:
as §1

Experiment [7] deals with T4, ETV2 (Homo sapiens, UniProt O00321 1-342).
T4 sequence: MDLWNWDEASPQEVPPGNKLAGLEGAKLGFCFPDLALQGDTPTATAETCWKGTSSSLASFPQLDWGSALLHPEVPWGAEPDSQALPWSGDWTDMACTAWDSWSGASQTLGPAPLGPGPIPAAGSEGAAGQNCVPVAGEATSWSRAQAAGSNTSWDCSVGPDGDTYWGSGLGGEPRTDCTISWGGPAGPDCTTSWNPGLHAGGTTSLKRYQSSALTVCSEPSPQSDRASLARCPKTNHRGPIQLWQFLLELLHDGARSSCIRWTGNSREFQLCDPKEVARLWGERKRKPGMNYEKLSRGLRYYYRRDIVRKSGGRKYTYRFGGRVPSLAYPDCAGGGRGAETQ
The conditions noted are these: protein: recombinant; tags: N-terminal GST; dsDNA, one strand shown. The gist of the method: as §1

Experiment [8] concerns the target T5, ELF3 (Homo sapiens, UniProt P78545 1-371).
T5 sequence: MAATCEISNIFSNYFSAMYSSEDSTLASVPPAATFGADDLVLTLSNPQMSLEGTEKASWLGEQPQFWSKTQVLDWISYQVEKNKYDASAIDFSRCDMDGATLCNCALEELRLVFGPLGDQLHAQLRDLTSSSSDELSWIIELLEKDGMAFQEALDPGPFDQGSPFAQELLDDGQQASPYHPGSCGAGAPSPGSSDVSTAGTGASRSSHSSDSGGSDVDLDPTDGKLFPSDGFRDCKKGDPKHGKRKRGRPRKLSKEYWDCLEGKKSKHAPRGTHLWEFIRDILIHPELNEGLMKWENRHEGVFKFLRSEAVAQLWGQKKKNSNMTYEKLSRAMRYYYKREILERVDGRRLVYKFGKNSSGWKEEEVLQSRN
The conditions noted are these: protein: recombinant; tags: N-terminal GST; dsDNA, one strand shown. The gist of the method:
as §1

Experiment [9] concerns the target CRX (Homo sapiens, UniProt O43186 1-299). Particulars: protein: recombinant; tags: N-terminal GST; dsDNA, one strand shown. The gist of the method:
as §1

The target of experiment [10] is ETV1 (Homo sapiens, UniProt P50549 1-477). The conditions noted are these: protein: recombinant; tags: N-terminal GST; dsDNA, one strand shown. The gist of the method: as §1
Experiment [11] has as its target T6, ERF (Homo sapiens, UniProt P50548 1-548).
T6 sequence: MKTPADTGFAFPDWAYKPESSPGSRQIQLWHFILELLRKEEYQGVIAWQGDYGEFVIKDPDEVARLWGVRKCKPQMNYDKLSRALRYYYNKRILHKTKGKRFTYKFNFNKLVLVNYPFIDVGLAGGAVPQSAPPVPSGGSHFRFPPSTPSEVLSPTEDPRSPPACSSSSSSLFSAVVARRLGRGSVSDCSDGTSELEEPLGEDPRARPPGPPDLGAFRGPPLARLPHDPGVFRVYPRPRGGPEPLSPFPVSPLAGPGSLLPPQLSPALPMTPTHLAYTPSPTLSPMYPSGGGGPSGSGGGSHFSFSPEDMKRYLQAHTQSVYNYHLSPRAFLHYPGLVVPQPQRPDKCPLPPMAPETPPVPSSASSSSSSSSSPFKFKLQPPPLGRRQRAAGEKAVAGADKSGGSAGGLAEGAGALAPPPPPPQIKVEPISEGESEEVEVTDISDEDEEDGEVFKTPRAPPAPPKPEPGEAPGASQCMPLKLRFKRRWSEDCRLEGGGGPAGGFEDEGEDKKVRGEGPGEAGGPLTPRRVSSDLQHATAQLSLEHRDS
The conditions noted are these: protein: recombinant; tags: N-terminal GST; dsDNA, one strand shown. The gist of the method: as §1

Experiment [12] deals with T7, ETV3L (Homo sapiens, UniProt Q6ZN32 1-361).
T7 sequence: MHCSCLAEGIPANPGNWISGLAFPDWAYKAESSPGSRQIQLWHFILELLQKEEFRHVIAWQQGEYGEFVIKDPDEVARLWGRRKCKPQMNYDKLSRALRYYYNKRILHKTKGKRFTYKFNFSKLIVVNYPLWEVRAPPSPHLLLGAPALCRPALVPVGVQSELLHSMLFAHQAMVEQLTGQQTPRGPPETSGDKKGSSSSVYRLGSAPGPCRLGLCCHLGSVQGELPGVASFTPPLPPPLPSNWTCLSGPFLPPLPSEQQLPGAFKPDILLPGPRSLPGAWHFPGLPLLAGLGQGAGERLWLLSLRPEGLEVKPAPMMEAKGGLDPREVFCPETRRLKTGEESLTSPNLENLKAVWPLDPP
The conditions noted are these: protein: recombinant; tags: N-terminal GST; dsDNA, one strand shown. The gist of the method:
as §1

Experiment [13] has as its target T8, ETS2 (Homo sapiens, UniProt P15036 1-469).
T8 sequence: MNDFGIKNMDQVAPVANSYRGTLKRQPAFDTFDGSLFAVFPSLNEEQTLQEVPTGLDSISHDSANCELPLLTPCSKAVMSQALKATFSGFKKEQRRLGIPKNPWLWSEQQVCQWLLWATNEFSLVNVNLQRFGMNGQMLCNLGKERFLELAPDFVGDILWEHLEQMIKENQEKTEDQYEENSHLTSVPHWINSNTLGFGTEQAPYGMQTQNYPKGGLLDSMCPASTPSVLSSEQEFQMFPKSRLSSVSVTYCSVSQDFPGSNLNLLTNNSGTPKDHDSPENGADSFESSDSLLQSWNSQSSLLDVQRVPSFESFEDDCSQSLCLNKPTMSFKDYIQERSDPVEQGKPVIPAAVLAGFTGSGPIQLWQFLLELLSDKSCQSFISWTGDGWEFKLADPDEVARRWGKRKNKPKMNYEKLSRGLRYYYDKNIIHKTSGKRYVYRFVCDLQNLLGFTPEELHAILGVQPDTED
Particulars: protein: recombinant; tags: N-terminal GST; dsDNA, one strand shown. The gist of the method: as §1

Experiment [14] has as its target T9, SPDEF (Homo sapiens, UniProt O95238 1-335).
T9 sequence: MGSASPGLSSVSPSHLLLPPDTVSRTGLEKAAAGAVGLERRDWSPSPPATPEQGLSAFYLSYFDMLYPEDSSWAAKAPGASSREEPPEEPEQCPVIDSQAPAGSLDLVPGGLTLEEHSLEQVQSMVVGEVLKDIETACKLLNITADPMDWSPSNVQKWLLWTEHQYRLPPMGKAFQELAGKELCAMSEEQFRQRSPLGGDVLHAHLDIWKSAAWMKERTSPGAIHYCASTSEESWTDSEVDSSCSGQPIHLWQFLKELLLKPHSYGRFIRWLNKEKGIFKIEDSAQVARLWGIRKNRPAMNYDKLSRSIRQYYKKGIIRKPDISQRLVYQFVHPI
Particulars: protein: recombinant; tags: N-terminal GST; dsDNA, one strand shown. The gist of the method:
as §1

Experiment [15] addresses T10, ETV7 (Homo sapiens, UniProt Q9Y603 1-341).
T10 sequence: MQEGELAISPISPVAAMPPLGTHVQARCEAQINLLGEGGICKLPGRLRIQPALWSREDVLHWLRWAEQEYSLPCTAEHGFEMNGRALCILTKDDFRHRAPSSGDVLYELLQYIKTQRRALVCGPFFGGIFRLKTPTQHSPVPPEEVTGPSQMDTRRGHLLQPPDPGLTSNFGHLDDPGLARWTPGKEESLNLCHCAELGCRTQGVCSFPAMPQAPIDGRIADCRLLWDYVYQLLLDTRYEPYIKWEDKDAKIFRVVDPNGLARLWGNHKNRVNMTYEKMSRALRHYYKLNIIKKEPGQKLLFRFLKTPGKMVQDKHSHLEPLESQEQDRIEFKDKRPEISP
Particulars: protein: recombinant; tags: N-terminal GST; dsDNA, one strand shown. The gist of the method:
as §1

For experiment [16], the target named is T11, ELF5 (Homo sapiens, UniProt Q9UKW6-2 1-255).
T11 sequence: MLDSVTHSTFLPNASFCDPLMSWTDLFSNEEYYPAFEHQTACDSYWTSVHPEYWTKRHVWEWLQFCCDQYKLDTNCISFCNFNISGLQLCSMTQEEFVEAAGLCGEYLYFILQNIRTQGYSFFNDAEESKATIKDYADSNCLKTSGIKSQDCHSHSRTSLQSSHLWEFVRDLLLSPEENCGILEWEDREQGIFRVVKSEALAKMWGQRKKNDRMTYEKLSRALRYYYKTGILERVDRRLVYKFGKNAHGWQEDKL
Particulars: protein: recombinant; tags: N-terminal GST; dsDNA, one strand shown. The gist of the method: as §1

Experiment [17] has as its target T12, ETV3 (Homo sapiens, UniProt P41162-2 1-143).
T12 sequence: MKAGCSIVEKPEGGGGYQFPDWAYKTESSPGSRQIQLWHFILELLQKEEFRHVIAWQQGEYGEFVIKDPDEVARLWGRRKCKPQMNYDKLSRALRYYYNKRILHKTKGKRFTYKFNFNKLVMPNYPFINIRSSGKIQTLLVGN
Particulars: protein: recombinant; tags: N-terminal GST; dsDNA, one strand shown. The gist of the method: as §1

Experiment [18] has as its target ETV6 (Homo sapiens, UniProt P41212 1-452). Particulars: protein: recombinant; tags: N-terminal GST; dsDNA, one strand shown. The gist of the method: as §1

Chain of ELF4 (Q99607 whole entry): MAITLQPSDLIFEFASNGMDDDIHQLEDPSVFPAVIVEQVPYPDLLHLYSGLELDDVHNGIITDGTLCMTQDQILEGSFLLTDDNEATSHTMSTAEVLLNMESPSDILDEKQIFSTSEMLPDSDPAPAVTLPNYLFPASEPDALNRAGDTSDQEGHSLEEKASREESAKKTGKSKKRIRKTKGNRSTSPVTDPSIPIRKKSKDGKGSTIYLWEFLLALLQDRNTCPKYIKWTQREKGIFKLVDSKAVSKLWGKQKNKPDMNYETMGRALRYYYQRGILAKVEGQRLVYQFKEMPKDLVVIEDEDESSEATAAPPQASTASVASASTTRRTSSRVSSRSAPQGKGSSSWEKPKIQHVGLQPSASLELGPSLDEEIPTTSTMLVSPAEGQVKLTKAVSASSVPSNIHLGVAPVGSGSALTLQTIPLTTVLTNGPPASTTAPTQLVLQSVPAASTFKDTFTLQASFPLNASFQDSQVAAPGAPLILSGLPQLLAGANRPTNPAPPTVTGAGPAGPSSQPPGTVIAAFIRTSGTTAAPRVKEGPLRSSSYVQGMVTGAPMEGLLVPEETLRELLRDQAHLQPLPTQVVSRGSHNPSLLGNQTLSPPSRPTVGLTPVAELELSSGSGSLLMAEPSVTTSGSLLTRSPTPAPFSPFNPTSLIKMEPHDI
Chain of HSF1 (Q00613 whole entry): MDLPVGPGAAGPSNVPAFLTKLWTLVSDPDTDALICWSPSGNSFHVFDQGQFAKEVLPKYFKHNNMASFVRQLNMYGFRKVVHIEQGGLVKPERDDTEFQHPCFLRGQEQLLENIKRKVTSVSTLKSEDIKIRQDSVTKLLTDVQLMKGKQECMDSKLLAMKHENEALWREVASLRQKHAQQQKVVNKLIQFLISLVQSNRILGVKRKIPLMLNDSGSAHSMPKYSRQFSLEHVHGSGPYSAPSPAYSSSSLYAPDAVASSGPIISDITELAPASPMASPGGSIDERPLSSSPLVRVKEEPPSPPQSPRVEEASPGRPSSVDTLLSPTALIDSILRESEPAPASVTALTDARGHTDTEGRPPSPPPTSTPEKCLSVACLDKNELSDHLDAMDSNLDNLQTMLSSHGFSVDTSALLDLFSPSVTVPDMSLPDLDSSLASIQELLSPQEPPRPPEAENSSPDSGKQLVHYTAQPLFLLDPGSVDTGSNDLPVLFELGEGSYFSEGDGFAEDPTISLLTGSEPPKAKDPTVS
Chain of CRX (O43186 whole entry): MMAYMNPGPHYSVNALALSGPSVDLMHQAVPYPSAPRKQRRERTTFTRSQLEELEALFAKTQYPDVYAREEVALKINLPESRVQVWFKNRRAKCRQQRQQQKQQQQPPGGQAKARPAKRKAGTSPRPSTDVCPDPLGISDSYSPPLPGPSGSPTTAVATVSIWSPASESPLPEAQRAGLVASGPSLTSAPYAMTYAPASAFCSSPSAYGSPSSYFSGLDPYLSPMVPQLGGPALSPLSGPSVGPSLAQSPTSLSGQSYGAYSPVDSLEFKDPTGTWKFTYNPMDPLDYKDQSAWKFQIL
Chain of ETV5 (P41161 whole entry): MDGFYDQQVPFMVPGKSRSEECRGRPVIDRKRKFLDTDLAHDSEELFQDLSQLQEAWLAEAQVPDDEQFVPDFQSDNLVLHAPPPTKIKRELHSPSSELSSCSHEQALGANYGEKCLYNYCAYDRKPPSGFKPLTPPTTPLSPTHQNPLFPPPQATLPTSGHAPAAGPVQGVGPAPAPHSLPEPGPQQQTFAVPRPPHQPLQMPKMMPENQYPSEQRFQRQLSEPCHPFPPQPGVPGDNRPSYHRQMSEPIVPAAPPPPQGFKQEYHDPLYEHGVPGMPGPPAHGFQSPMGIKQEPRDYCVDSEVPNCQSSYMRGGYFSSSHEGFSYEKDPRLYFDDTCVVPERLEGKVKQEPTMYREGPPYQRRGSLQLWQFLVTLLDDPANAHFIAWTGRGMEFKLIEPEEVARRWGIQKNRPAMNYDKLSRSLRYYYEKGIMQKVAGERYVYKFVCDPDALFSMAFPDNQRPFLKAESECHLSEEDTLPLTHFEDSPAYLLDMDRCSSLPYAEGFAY
Chain of ETV1 (P50549 whole entry): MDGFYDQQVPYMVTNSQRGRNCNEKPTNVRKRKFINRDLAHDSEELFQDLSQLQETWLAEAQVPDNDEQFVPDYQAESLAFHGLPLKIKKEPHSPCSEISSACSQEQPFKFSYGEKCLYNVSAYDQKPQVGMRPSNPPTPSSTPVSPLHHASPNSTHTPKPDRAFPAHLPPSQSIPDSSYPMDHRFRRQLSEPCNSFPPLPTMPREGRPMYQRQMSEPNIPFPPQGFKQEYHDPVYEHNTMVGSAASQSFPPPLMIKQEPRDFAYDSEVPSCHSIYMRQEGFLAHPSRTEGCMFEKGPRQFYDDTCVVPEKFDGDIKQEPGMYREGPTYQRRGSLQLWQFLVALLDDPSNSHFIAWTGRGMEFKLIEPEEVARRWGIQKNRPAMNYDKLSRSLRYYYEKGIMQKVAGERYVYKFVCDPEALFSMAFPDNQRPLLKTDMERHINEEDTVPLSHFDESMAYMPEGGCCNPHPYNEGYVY
Chain of ETV6 (P41212 whole entry): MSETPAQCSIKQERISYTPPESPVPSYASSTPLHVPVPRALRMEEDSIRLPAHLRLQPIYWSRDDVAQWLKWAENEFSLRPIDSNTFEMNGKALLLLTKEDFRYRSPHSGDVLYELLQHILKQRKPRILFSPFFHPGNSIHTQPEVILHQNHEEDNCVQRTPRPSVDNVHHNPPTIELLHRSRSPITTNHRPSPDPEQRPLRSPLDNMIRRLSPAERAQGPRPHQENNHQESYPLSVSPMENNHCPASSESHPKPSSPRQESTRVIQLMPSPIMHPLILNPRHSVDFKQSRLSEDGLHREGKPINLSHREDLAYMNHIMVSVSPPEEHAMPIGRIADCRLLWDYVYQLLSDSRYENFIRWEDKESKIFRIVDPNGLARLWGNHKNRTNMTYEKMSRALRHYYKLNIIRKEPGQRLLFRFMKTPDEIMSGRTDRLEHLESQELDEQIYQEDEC

With CCTAAT, the binding signal was 1.32 fold enrichment (6-mer frequency, TF over GST control) in [1]; 1.31 fold enrichment (6-mer frequency, TF over GST control) in [2]; 1.75 fold enrichment (6-mer frequency, TF over GST control) in experiment [3]; 1.33 fold enrichment (6-mer frequency, TF over GST control) in [4]; 1.26 fold enrichment (6-mer frequency, TF over GST control) in experiment [5]; 1.24 fold enrichment (6-mer frequency, TF over GST control) in [6]. Also, the binding signal in [7] was 1.44 fold enrichment (6-mer frequency, TF over GST control); in [8], 1.52 fold enrichment (6-mer frequency, TF over GST control); in experiment [9] it was 2.61 fold enrichment (6-mer frequency, TF over GST control); in experiment [10] it was 1.38 fold enrichment (6-mer frequency, TF over GST control); in [11], 1.24 fold enrichment (6-mer frequency, TF over GST control); in experiment [12], 1.33 fold enrichment (6-mer frequency, TF over GST control). The binding signal in [13] was 1.33 fold enrichment (6-mer frequency, TF over GST control); in [14] it was 1.36 fold enrichment (6-mer frequency, TF over GST control); in experiment [15], 1.31 fold enrichment (6-mer frequency, TF over GST control); in [16], 1.25 fold enrichment (6-mer frequency, TF over GST control); in [17], 1.22 fold enrichment (6-mer frequency, TF over GST control); in [18], 1.31 fold enrichment (6-mer frequency, TF over GST control).
